# Most compounds without a hit are left out; they make up all but 1.1% or so of the library.
# TSG101-PTAP inh: qHTS Assay for Iinhibitors of HIV-1 Budding by Blocking the Interaction of PTAP/TSG101; Potency, µM (doses to about 115 µM), without a hit: at the highest dose activity change, negative = inhibition, hits mostly inhibitors; AID 493005, 2010; Fluorescence polarization, FITC-PTAP peptide / Tsg101 binding; 340,000 tested, under 10 active; Tumor susceptibility gene 101 protein (Homo sapiens), Q99816; active means well fitted inhibition curve with a large enough effect in the main read-out, with a control signal flat, not every such curve was filed as active; inconclusive means small, poorly fitted or top-dose-only effect, or effect the other way, or a change in a side signal; inactive means no such curve, though single readings can be large or run the other way; further: % of control where 0% means no effect
#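 FP read-out: FITC-PTAP peptide, 50 nM final, binding Tsg101 binding domain, 10 uM final; 20 min, r.t.; 10 mM HEPES pH 7.5, 0.15 M NaCl, 0.01% Tween 20, 3 mM EDTA, 0.1 mM TCEP.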
# Eya2 inh: qHTS Assay for Inhibitors of the Phosphatase Activity of Eya2 | 0.006% of 330,000 active | recombinant Eya2, OMFP fluorescence dephosphorylation (OMFP is methylfluorescein phosphate) | AID 488837, 2010 | Protein phosphatase EYA2 (Homo sapiens), O00167 | Potency, µM (series often up to 76.9 µM), without a hit: at the highest dose activity, negative = inhibition, actives largely listed as inhibitors; further: on the % scale 0 is the no-effect control and ±100 the full control effect
#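 Eya2 (0.2 uM) preincubated 10 min at ambient with compound, then OMFP substrate added at 50 uM; 10 min reaction in 50 mM HEPES pH 7.5, 50 mM NaCl, 5 uM MgCl2, 0.05% BSA, 1 mM DTT. Fluorescence read at Ex 485/Em 525 nm.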
# 12-LOX inh: Primary qHTS assay for inhibitors of human arachidonate 12S-lipoxygenase (ALOX12): Round 2; Potency, µM (series often up to 108 µM), for inactives: at the highest dose activity change, negative = inhibition, most hits filed as inhibitors; purified 12hLO, xylenol orange hydroperoxide absorbance; AID 1671190, 2021; Polyunsaturated fatty acid lipoxygenase ALOX12 (Homo sapiens), P18054; 1.1% of 580,000 active; further: on the % scale 0 is the no-effect control and ±100 the full control effect
# Target sequence (P18054 whole entry, looked up): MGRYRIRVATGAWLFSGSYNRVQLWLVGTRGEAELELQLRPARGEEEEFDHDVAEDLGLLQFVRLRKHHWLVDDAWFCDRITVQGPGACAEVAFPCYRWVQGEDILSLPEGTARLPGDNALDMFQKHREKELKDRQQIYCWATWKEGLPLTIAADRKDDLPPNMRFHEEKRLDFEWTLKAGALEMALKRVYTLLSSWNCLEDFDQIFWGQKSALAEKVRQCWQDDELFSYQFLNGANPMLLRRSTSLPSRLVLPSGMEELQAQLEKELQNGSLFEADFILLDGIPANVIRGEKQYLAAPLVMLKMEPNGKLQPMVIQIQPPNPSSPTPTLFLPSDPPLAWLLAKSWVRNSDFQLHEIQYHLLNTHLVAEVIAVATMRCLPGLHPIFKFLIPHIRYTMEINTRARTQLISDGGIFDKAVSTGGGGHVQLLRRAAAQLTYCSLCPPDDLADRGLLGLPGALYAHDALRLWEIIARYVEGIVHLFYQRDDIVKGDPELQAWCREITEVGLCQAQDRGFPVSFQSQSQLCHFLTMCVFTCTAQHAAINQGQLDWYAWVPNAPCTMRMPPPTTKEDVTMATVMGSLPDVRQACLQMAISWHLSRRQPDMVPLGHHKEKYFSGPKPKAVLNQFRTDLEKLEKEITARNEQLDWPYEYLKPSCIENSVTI
#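 Purified human 12hLO (150 nM final) in 25 mM Hepes, 0.01% Triton X-100, pH 7.0 was preincubated 15 min at room temperature with compound. Then 40 uM arachidonic acid was added, 30 min. Hydroperoxide was read by Fe-XO absorbance ratio 573/405 nm.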
# USP2a inh: qHTS Assay for Inhibitors of Ubiquitin-specific Protease USP2a Using CHOP2 as the Reporter. Ubiquitin carboxyl-terminal hydrolase 2 (Homo sapiens), O75604. USP2 core, Ub-CHOP2 coupled fluorogenic reporter, 485/531. Potency, µM (series often up to 38.3 µM), inactives show top-dose activity change, negative = inhibition, usual class: inhibitors. 0.01% of 330,000 active. AID 463254, 2010;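 further: plate controls were DMSO wells for no effect and full inhibition by NEM control for full effect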
#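 USP2 core (10nM final) preincubated 30min RT with compound in 20mM Tris-HCl pH 8.0, 2mM CaCl2, 2mM beta-mercaptoethanol, 0.05% CHAPS; 25nM Ub-CHOP2 plus 25nM reporter substrate added, fluorescence (Ex485/Em531) read after 60min.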
# Starred values were filed as active, the others as inactive; ? = inconclusive; nt = not tested or not shown; [ ] = another dose, or the depositor's remark. Unless noted, the call rests on the fitted dose curve; in most records, active means well fitted curve in the direction sought with a large enough effect; inconclusive means small, poorly fitted or top-dose-only effect, or another doubt; inactive means no such curve, though single readings can be large; an effect the other way counts as inactive or inconclusive. Potency means the concentration at half of the fitted maximal effect.
SMILES,TSG101-PTAP inh,Eya2 inh,12-LOX inh,USP2a inh
CCOC(=O)c1ccc(NC(=O)c2nsc3ccccc23)cc1,nt,nt,45µM*,nt
Cc1ccc(S(=O)(=O)/N=C2\C=C(NS(=O)(=O)c3ccccc3)C(=O)c3ccccc32)cc1,-12%,nt,?,nt
CC(C)C(=O)Nc1cccc(NC(=S)NC(=O)c2ccc(Cl)cc2)c1,0%,-17%,-23%,-1%
CC(=O)Nc1ccc(Sc2ccccc2C(=O)O)cn1,-4%,13%,2µM*,1%
Cc1cc(C(c2ccc(C)o2)c2ccc(C)o2)c(O)c([N+](=O)[O-])c1,-3%,-9%,35µM*,0%
O=C(O)CCc1cc(I)c(O)c(I)c1,nt,nt,7%,nt
CCOc1cc(/C=C2\C(=O)ON=C2c2ccccc2)ccc1OC,2%,-12%,13µM*,3%
COc1ccc(-c2nn(-c3ccccc3)cc2C(=O)NC(=S)NNC(=O)c2ccncc2)cc1,-5%,17%,32µM*,-1%
CC(C)(C)c1cc(CN(CCO)CCO)cc(C(C)(C)C)c1O,-6%,-13%,16µM*,0%
CC1(OC(=O)c2ccco2)C(=O)C=C2C=C(C3CC3)OC=C2C1=O (stereo unspecified),-8%,nt,45µM*,nt
C1CCC(CN2CCCC(c3nc(CCOCC4CCOCC4)no3)C2)CC1 (stereo unspecified),nt,nt,52%,nt
N#Cc1ccc(-c2nc(C3CC(=O)N(c4ccc(F)cc4)C3)no2)cc1 (stereo unspecified),nt,nt,10µM*,nt
CCOC(=O)/C=C1/N(C)c2ccccc2C1(C)C,-2%,8%,17%,-1%
CC(=O)NC1(C)CCCN(Cc2cc(-c3cccc(N(C)C)c3)cs2)C1 (stereo unspecified),nt,nt,42%[176 µM],nt
CC1CCCN(C(=S)SCC(=O)c2cc(Br)cc(Br)c2O)C1 (stereo unspecified),-1%,-2%,6.3µM*,2%
CC(C)CCNC(=O)c1cnc2n1CCN(CCCc1ccccc1)CC2,nt,nt,1%[176 µM],nt
O=C(NC(=S)NCCC1=CCCCC1)c1ccco1,1%,-12%,45µM*,-4%
COCCN(CCOC)Cc1cccc2ccccc12,nt,nt,3%,nt
Cc1ccc2c(c1)C(=O)c1ccccc1C2=O,nt,nt,-4%[176 µM],nt
CCOC(=O)C1=C(Cc2ccc(OC)cc2)C(=O)c2ccccc2C1=O,-5%,11%,nt,9%
Cc1ccc(-c2cc3c(=O)n(CCNC(=O)c4ccc(Cl)cc4)ccn3n2)cc1C,nt,nt,-24%,nt
CCCOC(=O)C(C#N)c1nc2ccccc2nc1Cl (stereo unspecified),nt,nt,18µM*,nt
Cc1ccc(-c2ncc(NC(=O)Cc3ccccc3C)cn2)cc1,nt,nt,45%,nt
COc1ccc(-c2nc(S(=O)(=O)c3ccccc3)c(N3CCCC3)o2)cc1,nt,nt,4.5µM*,nt
O=C(O)c1ccccc1-c1ccc(C=c2sc3nc4cc(Br)cnc4n3c2=O)o1,nt,nt,7.9µM*,nt
SMILES,TSG101-PTAP inh,Eya2 inh,12-LOX inh,USP2a inh
O=C1CC(c2ccc(O)c(O)c2)Oc2cc(O)cc(O)c21 (stereo unspecified),-4%,20%,6.3µM*,-1%
S=c1nc(-c2sccc2OCc2ccc(Cl)cc2Cl)[nH][nH]1,-2%,5%,28µM*,1%
CCn1cc(C(=O)N2CCN(CC(=O)NCc3ccccc3)CC2)c2ccccc21,nt,nt,7%,nt
CC(C)(C)c1ccc(C(=O)NC(=S)NNC(=O)c2cccs2)cc1,0%,-12%,40µM*,1%
COc1ccc(-c2csc(CCn3nc(C)c4c(C(F)(F)F)cc(=O)[nH]c43)n2)cc1,nt,nt,18µM*,nt
Fc1ccccc1CSCCNC(=S)Nc1ccccc1,nt,nt,35µM*,nt
Cc1cc(C)c2nc(NNC(=O)c3ccc(S(=O)(=O)N4CCCC(C)C4)cc3)sc2c1 (stereo unspecified),-1%,-3%,5.6µM*,-2%
O=C(/C(=N/N=C/c1ccc(O)c(O)c1)c1ccccc1)c1ccccc1,-1%,-2%,40µM*,0%
